# Laboratory results published in ChEMBL document CHEMBL3988442, “University of Dundee, Small-Polar-MMV Screening Library” (2021).
# The whole screen tested about 48,000 compounds, of which about 13,000 (27%) showed an effect of 50% or more. The list shows a part of the results.
# System: Wolbachia pipientis
# Assay: Anti-Wolbachia Cell-Based Screen
# Format: functional
# Set-up: scale not given: in the data most compounds retested in dose-response had high values
# Details: 5 µM
row,SMILES,Percent Effect
1,COC(=O)NC1(C(=O)Nc2ccc(-c3ncc[nH]3)cc2)CCCC1,5.421%
2,CCOc1ccc(C#N)cc1NCC(=O)NC(=O)NC,104.9%
3,COc1ccccc1OCC(=O)NCC(O)(c1ccccc1)C1CC1 (stereo unspecified),-11.16%
4,O=C(O)C(F)(F)F.O=C(c1ccco1)N1CCOC2(COCCN(c3ncccn3)C2)C1 (stereo unspecified),-16.99%
5,CC(Cn1cccn1)NCc1csc(-c2ccc(F)cc2)n1 (stereo unspecified),3.098%
6,COCCC1CCCCN1C(=O)c1coc(COc2ccccc2F)n1 (stereo unspecified),108.5%
7,O=C(Nc1cnc(Oc2ccccc2F)nc1)C1CC1,-9.559%
8,CCC(C)N(Cc1ccsc1)C(=O)c1ccc2[nH]nnc2c1 (stereo unspecified),109%
9,Cl.O=C(Nc1ccccn1)c1cncc(C2CCNCC2)n1,82.75%
10,Cc1ccc(-c2cc(C(=O)NCCCc3csc(N)n3)[nH]n2)o1,17.13%
11,CNCc1n[nH]c(=O)n1-c1ccccc1Oc1ccccc1,-7.871%
12,CNC(=O)COc1cccc(CNC(=O)c2c(C)noc2C(C)C)c1,111.4%
13,Cc1ccc(CN2C[C@H](C(=O)N3CCCCO3)[C@@H]3CCO[C@@H]3C2)o1.O=C(O)C(F)(F)F,-4.524%
14,Cc1ccc(C(=O)N2CCC[C@@H]2Cn2nnc3c(O)nc(C)nc32)cc1,116%
15,O=C(c1cncc(N2CCC3(CCNCC3)CC2)n1)N1CCCC1,1.429%
16,Cc1cc(C)n(C2CCCN(C(=O)c3cccc4[nH]ncc34)C2)n1 (stereo unspecified),4.56%
17,COc1ccccc1C(=O)N1CC(=O)N(C2CCCCC2)CC(O)C1 (stereo unspecified),104.3%
18,O=C(Cc1ccco1)N1C[C@H]2CCC[C@@]2(COCC2CC2)C1,4.43%
19,COc1cc(C(=O)N(Cc2cnn(C)c2)C(C)C)ccc1OC(C)C,121.6%
20,COC[C@@]12CC[C@@H](N3CCOCC3)C[C@H]1CCN(c1ncccn1)C2,-5.007%
21,CCN(Cc1ccco1)C(=O)NCc1nnc2n1CCC2,-0.2431%
22,Cc1nc(C2CCCN(C(=O)c3ccoc3)C2)no1 (stereo unspecified),101.5%
23,CC(=O)N[C@@H]1CN(C(=O)CC2CC2)C[C@H]1O,207.4%
24,Cc1cc(=O)[nH]c(-n2nc(C)c(CCC(=O)NCc3ccco3)c2C)n1,133%
25,Cc1csc(N2CCN(Cc3ccn(C)c(=O)c3)CC2)n1,7.447%
26,O=C(NCC1CCCCC1)N1C[C@H]2C[C@H](C(=O)N3CCOCC3)[C@@H](C1)O2,-10.09%

row,SMILES,Percent Effect
1,COc1ccccc1C1(C(=O)N2CCN(CC(C)O)CC2)CC1 (stereo unspecified),-12.51%
2,Cc1c(Br)cccc1C(=O)NC(C)CN1CCCC1=O (stereo unspecified),-7.738%
3,CCN1CCC2(C=C(C(=O)N(C)C)c3ccccc32)CC1.O=C(O)C(F)(F)F,130.6%
4,CC(=O)N1CC(=O)N(c2cccnc2)CC12CCN(Cc1nccs1)C2.O=C(O)C(F)(F)F.O=C(O)C(F)(F)F (stereo unspecified),-2.554%
5,O=S(=O)(c1ccccc1Cl)N1CCc2nc(C3CCNCC3)ncc2C1,-5.628%
6,Cc1cc(C)c(CNC(=O)NCCOc2ccc3c(c2)CCC3)c(=O)[nH]1,-6.999%
7,O=C(O)C(F)(F)F.O=S(=O)(c1cccs1)N1CC[C@H]2[C@H]1CCN2c1ncccn1,-7.709%
8,CC[C@@H](c1ccccc1)n1c(CN)n[nH]c1=O,112.8%
9,Cc1nn(C)c(Cl)c1C1CCCN1C(=O)c1ccnc(N(C)C)c1 (stereo unspecified),115.9%
10,O=C(NCC1CC(=O)N(CCc2ccccc2)C1)c1ccc[nH]1 (stereo unspecified),-4.58%
11,Cn1nc(CNC(=O)NCc2ccc(Cl)cc2)c2c1CCOC2,-8.693%
12,COc1c(C)cnc(CN2CCCCC2CCN2CCOCC2)c1C (stereo unspecified),0.5923%
13,CO[C@H]1CCN(C(=O)c2ccc3[nH]nnc3c2)C[C@@]12CCCO2,102.9%
14,CCN1CCCC1CN(Cc1ccoc1)CC1CCN(CCOC)CC1 (stereo unspecified),3.887%
15,Cc1occc1C(=O)N1CCO[C@H]2[C@H](OCc3cccnc3)CC[C@@H]21.O=C(O)C(F)(F)F,4.513%
16,CNC(=O)[C@@H]1[C@@H](c2ccccc2)CN2CCN(Cc3ccco3)C[C@H]12,101.4%
17,CCCN(CCC)S(=O)(=O)N(C)Cc1ccncc1,3.881%
18,Cc1nc(CNC(=O)CCN2CCN(c3ccccn3)CC2)oc1C,-3.101%
19,COCC(=O)N1CCc2ccc(=O)n(CC3CC3)c2CC1,104.1%
20,Cc1cccc(CNc2n[nH]c(C)n2)c1,94.75%
21,Cc1nc2n(n1)CC(Nc1cc(C(F)(F)F)nc3ncnn13)CC2 (stereo unspecified),10.68%
22,CCOCC1CN(Cc2cnn(C)c2)Cc2ncn(CC3CC3)c21 (stereo unspecified),-8.097%
23,O=C(NCc1cc(N2CCOCC2)ncn1)c1cccc(CO)n1,-9.818%
24,COc1cccc(C(=O)N2CCOCC2CN(C)C)c1OC.O=CO (stereo unspecified),3.966%
25,Cc1cccc(CN(Cc2ccccn2)Cc2ncc(C(C)(C)C)o2)c1,-46.43%
26,O=C(CN1CCSCC1c1ccccc1)N1CCCC1 (stereo unspecified),-1.528%

row,SMILES,Percent Effect
1,Cn1ccnc1CN1CCN(Cc2cc(C#N)ccc2F)CC1,0.8662%
2,CCc1nc(CN(C(C)=O)C2CCN(Cc3cnc(C)cn3)C2)no1 (stereo unspecified),-6.946%
3,CCC(NS(=O)(=O)N1CCOCC1)c1ccccc1OC (stereo unspecified),-7.282%
4,Cc1ncc(S(C)(=O)=O)c(C2CCCNC2)n1 (stereo unspecified),6.84%
5,C[C@H](O)CNc1cc(-c2ccncc2)ncn1,115%
6,CC1(C)CN(C(=O)c2ccc3nncn3c2)CCS1,-32.23%
7,COc1ccc2nc(C[C@@H]3C[C@@H](C(C)C)[C@H](CN)C=C3C)[nH]c2n1,16.51%
8,Cc1noc(C)c1CNC(=O)N1CCC(CO)CC1,-12.65%
9,Cc1nc(NC(=O)N2CCCC(C(C)(C)O)C2)nn1C (stereo unspecified),7.598%
10,CCCn1ccnc1CN1CCCC1c1ccccn1 (stereo unspecified),6.189%
11,CCn1nc(C)c2ccn(CC(=O)NC3CC3)c(=O)c21,112.9%
12,N#Cc1ccc(SCCOCCO)c(Cl)c1,-25.21%
13,Cc1cc(NCCc2nnc(N)s2)nc(-c2ccccc2)n1,97.75%
14,CCCN1CCC2(C1)c1ccccc1S(=O)(=O)N2C.O=C(O)C(F)(F)F (stereo unspecified),-10.43%
15,CC(=O)c1cccc(CN2CC(Oc3ccccc3C)C2)c1,6.758%
16,COc1ccc(C(=O)NCCNC(=O)c2cncnc2C)cc1,-1.399%
17,Cc1ccccc1N1CCN(C(=O)c2cnc(C3CC3)nc2)C(C)C1 (stereo unspecified),-6.259%
18,c1cc(C2CCN(C3CCCCC3)C2)n[nH]1 (stereo unspecified),99.9%
19,CN(C)CCNC(=O)c1ccc2c(-c3nccs3)noc2c1,-16.02%
20,Cc1nc(CCC(N)=O)cc(C2CCNCC2)n1,77.84%
21,Cc1cc(C)nc(Nc2cc(C)nc(C3CCN(C(=O)CO)C3)n2)n1 (stereo unspecified),114%
22,O=C(c1coc(CN2CCN(c3ccccc3F)CC2)n1)N1CC=CC1,-19.74%
23,CN(C)C(=O)[C@@H]1C[C@H]2OCC[C@H]2N(CCOc2ccc(Cl)cc2)C1.O=C(O)C(F)(F)F,2.849%
24,Cc1ccccc1-c1ncc(CNCc2csc(C(C)C)n2)s1,-1.637%
25,CCn1nnc2c1CCN(S(C)(=O)=O)C2COCc1ccccc1 (stereo unspecified),-2.948%
26,CN(CC1(CO)CCCC1)c1nc2c(c(=O)[nH]1)Cc1ccccc1OC2,6.752%

row,SMILES,Percent Effect
1,N#Cc1ccccc1CN1C[C@@H]2CC[C@H](C1)N(CC1CC1)C2=O,-10.09%
2,CN(Cc1cc(C(C)(C)C)n[nH]1)C(=O)c1ccccc1C1CCNC1 (stereo unspecified),27.35%
3,Cc1nnc(NCc2ccc(Br)cc2)o1,-15.89%
4,CCn1c(=O)n(CC)c2cc(S(N)(=O)=O)ccc21,88.83%
5,COc1cc2nc(C)n(CC(=O)NCCCN(C)C)c(=O)c2cc1OC,20.74%
6,CCN1CCC2(CC1)CC(COC)N(Cc1csc(C)n1)C2.O=C(O)C(F)(F)F.O=C(O)C(F)(F)F (stereo unspecified),21.22%
7,CCc1ccc(C(=O)N2CCN(CC(C)O)CC2)o1 (stereo unspecified),-6.937%
8,CCC(C)N(C)C(=O)Nc1ccc(N2CCSCC2)cc1C (stereo unspecified),-11.87%
9,CCc1nc(C2CCCN2C(=O)c2ccc3c(c2)nnn3CC)no1 (stereo unspecified),-4.092%
10,CC(C)C(C#N)N1CCN(Cc2nccn2CC(F)(F)F)CC1 (stereo unspecified),-1.445%
11,CC(C)CN1C[C@H]2CCN(C(=O)C3CCCO3)CC[C@H]2S1(=O)=O (stereo partly specified),-18.66%
12,Cc1cn(Cc2ccc(F)c(F)c2)nc1N,106.9%
13,CNS(=O)(=O)CCCN1CCN(C(C)c2cccnc2)CC1 (stereo unspecified),7.44%
14,COc1ccc(S(=O)(=O)N2CCC[C@@H]3CN(C(=O)C4CC4)C[C@@H]32)cc1F,83.03%
15,Cc1cccc(S(=O)(=O)N2CCC3(CC2)CC(N(C)C)CO3)c1 (stereo unspecified),-10.34%
16,COc1c(F)ccc(C(=O)N2CC[C@H](CO)[C@@H](O)C2)c1F,0.1381%
17,Cc1nc(C)n(CC2CCCN2CC(=O)NCc2ccco2)n1 (stereo unspecified),-10.96%
18,Cc1ccc(C#N)c(N2CCC3(CCCN(C4CCOCC4)C3=O)C2)n1 (stereo unspecified),93.97%
19,CN(C)C1CCC2(CCN(Cc3nccn3C)CC2)c2ccccc21.O=C(O)C(F)(F)F.O=C(O)C(F)(F)F (stereo unspecified),100.5%
20,Cc1ccsc1CN(CCN(C)C)C(=O)c1cc2ccccc2[nH]1,-9.122%
21,CCNc1cc2c(nn1)CCN(C(=O)c1c(C)noc1C)C2,134.6%
22,CCOCCn1c(=O)n(CCC(C)C)c2ncc(C(=O)O)cc21,-3.937%
23,Cc1ccc(N2CCCC(N3CCN(CC(F)F)CC3)C2=O)cc1 (stereo unspecified),-21.44%
